The results in this text go back to PubChem BioAssay (NCI).

Molecules are shown by their SMILES. Compounds without any hit were thinned out: in the full panel of roughly 83,000, 20% have a hit.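 Single-concentration screen, 48 h exposure, 96-well plates. Endpoint: percent growth. Below 10 = active.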 A number with no mark means an inactive call. The source made the active and inactive calls.

Experiment in all cases: NCI-60 one-dose screen, 48 h (100 = growth as untreated, 0 = no growth, -100 = all killed)
One experiment has as its system HCT-15 colon. The conditions noted are these: 10 µM unless noted.
The next experiment relates to HT29 colon. The conditions noted are these: 10 µM unless noted.
Another experiment deals with SNB-75 CNS. The conditions noted are these: 10 µM unless noted.
For the next experiment, the system named is SNB-19 CNS. The conditions noted are these: 10 µM unless noted.
A further experiment concerns U251 CNS. The conditions noted are these: 10 µM unless noted.
The test system of a further experiment is PC-3 prostate. The conditions noted are these: 10 µM unless noted.
In another experiment the test system is SK-MEL-5 melanoma. The conditions noted are these: 10 µM unless noted.
Another experiment concerns UACC-62 melanoma. The conditions noted are these: 10 µM unless noted.
In a further experiment the test system is LOX IMVI melanoma. The conditions noted are these: 10 µM.
A further experiment deals with SK-MEL-28 melanoma. The conditions noted are these: 10 µM unless noted.
For another experiment, the system named is SK-MEL-2 melanoma. The conditions noted are these: 10 µM unless noted.
The subject of a further experiment is EKVX NSCLC. The conditions noted are these: 10 µM unless noted.
The test system of another experiment is SN12C renal. The conditions noted are these: 10 µM unless noted.
In the next experiment the test system is UO-31 renal. The conditions noted are these: 10 µM unless noted.
The next experiment deals with TK-10 renal. The conditions noted are these: 10 µM unless noted.
The subject of another experiment is ACHN renal. The conditions noted are these: 10 µM unless noted.
The subject of another experiment is CAKI-1 renal. The conditions noted are these: 10 µM unless noted.
Another experiment relates to A498 renal. The conditions noted are these: 10 µM unless noted.
The test system of another experiment is CCRF-CEM leukemia. The conditions noted are these: 10 µM unless noted.
A further experiment relates to MOLT-4 leukemia. The conditions noted are these: 10 µM unless noted.

Regarding `S=C(Sc1ccc(Cl)cc1)Sc1ccc(Cl)cc1`, the growth in the experiment on HCT-15 colon is 3.17% (active); with HT29 colon, 4.96% (active); in the experiment with SNB-75 CNS it was 46%; with SNB-19 CNS, 83.9%; with U251 CNS it was -43% (active); in the experiment on PC-3 prostate, 9.49% (active). The growth was 65.9% in the experiment with SK-MEL-5 melanoma; -47% (active) in the experiment on UACC-62 melanoma; -100% (active) in the experiment on LOX IMVI melanoma; -64.2% (active) in the experiment with SK-MEL-28 melanoma; 90.9% with SK-MEL-2 melanoma; 49.1% in the experiment on EKVX NSCLC. Further, the growth in the experiment with SN12C renal is -47.6% (active); with UO-31 renal, -59.8% (active); in the experiment with TK-10 renal it was -36.3% (active); in the experiment with ACHN renal, 70%; in the experiment with CAKI-1 renal, -75.6% (active); in the experiment with A498 renal it was 70.6%. The growth with CCRF-CEM leukemia was -15.8% (active); in the experiment with MOLT-4 leukemia, -25.4% (active).
As to `CCOC(=O)C(COS(C)(=O)=O)(COS(C)(=O)=O)C(=O)OCC`, the growth in the experiment with HCT-15 colon is 107%; with HT29 colon, 108%; in the experiment with SNB-75 CNS it was 99.4%; with SNB-19 CNS it was 106%; with U251 CNS, 101%; in the experiment with PC-3 prostate, 98.5%. Also, the growth with SK-MEL-5 melanoma was 109%; in the experiment with UACC-62 melanoma, 103%; in the experiment on LOX IMVI melanoma, 98.3%; in the experiment on SK-MEL-28 melanoma, 105%; with SK-MEL-2 melanoma, 114%; with EKVX NSCLC, 102%. For the same compound, the growth in the experiment on SN12C renal was 104%; in the experiment with UO-31 renal, 95.7%; in the experiment with TK-10 renal it was 111%; in the experiment with ACHN renal, 103%; in the experiment on CAKI-1 renal, 100%; with A498 renal, 97.5%. Further, in the experiment with MOLT-4 leukemia, the growth was 96.3%.
In the case of `CCCCCCCCCCCCCC/C=C\C(CC(=O)O)C(=O)O` (centres undefined), the growth is 107% with HCT-15 colon; 103% in the experiment with HT29 colon; 90.1% in the experiment with SNB-75 CNS; 103% in the experiment on SNB-19 CNS; 107% in the experiment on U251 CNS; 96.2% in the experiment on PC-3 prostate. For the same compound, the growth with SK-MEL-5 melanoma is 104%; in the experiment on UACC-62 melanoma, 100%; in the experiment with LOX IMVI melanoma, 110%; with SK-MEL-28 melanoma, 108%; with SK-MEL-2 melanoma it was 110%; with EKVX NSCLC it was 140%. Moreover, the growth is 100% with SN12C renal; 95.9% in the experiment on UO-31 renal; 111% in the experiment with TK-10 renal; 110% with ACHN renal; 129% in the experiment with CAKI-1 renal; 95.2% with A498 renal. Moreover, the growth with CCRF-CEM leukemia was 4.62% (active); in the experiment on MOLT-4 leukemia, 115%.
Regarding `O=C(c1ccc(Cl)cc1)N1CCCCC1`, the growth with HCT-15 colon is 98.5%; in the experiment with HT29 colon, 101%; with SNB-75 CNS, 88.5%; in the experiment with SNB-19 CNS, 93.7%; in the experiment on U251 CNS, 94.7%; with PC-3 prostate, 97.8%. For the same compound, the growth with SK-MEL-5 melanoma is 100%; with UACC-62 melanoma, 95%; in the experiment with LOX IMVI melanoma it was 97.6%; in the experiment on SK-MEL-28 melanoma, 101%; in the experiment with SK-MEL-2 melanoma, 102%; in the experiment on EKVX NSCLC, 98.1%. In addition, the growth is 92.2% with SN12C renal; 93.3% in the experiment with UO-31 renal; 91% in the experiment on TK-10 renal; 101% with ACHN renal; 97.4% with CAKI-1 renal; 73.3% in the experiment with A498 renal. The growth in the experiment with MOLT-4 leukemia is 98.9%.
`COc1cc(N)c2ncccc2c1Cl`: the growth was 90.5% in the experiment on HCT-15 colon; 91.1% with HT29 colon; 99.8% in the experiment on SNB-75 CNS; 98.8% in the experiment with SNB-19 CNS; 101% in the experiment with U251 CNS; 93.3% in the experiment on PC-3 prostate. Besides, the growth in the experiment with SK-MEL-5 melanoma is 96.4%; with UACC-62 melanoma it was 86.7%; with LOX IMVI melanoma it was 104%; in the experiment with SK-MEL-28 melanoma, 121%; in the experiment on SK-MEL-2 melanoma it was 96.7%; in the experiment on EKVX NSCLC it was 84.3%. Also, the growth in the experiment on SN12C renal is 91.5%; in the experiment on UO-31 renal, 78.4%; in the experiment with TK-10 renal, 93.6%; in the experiment with ACHN renal it was 91.2%; with CAKI-1 renal, 95.8%; in the experiment on A498 renal, 97.1%. Further, the growth in the experiment on MOLT-4 leukemia was 93.3%.
As to `O=C(CCCl)OCCOc1ccccc1`, the growth in the experiment on HCT-15 colon was 105%; in the experiment on HT29 colon it was 102%; with SNB-75 CNS, 96.1%; in the experiment on SNB-19 CNS it was 108%; with U251 CNS, 99.9%; in the experiment with PC-3 prostate, 95.9%. The growth in the experiment on SK-MEL-5 melanoma is 108%; in the experiment on UACC-62 melanoma, 108%; in the experiment with LOX IMVI melanoma, 96.6%; with SK-MEL-28 melanoma, 107%; in the experiment with SK-MEL-2 melanoma it was 104%; in the experiment with EKVX NSCLC, 109%. In addition, the growth in the experiment on SN12C renal is 104%; with UO-31 renal, 88.5%; in the experiment with TK-10 renal it was 100%; with ACHN renal, 106%; in the experiment with CAKI-1 renal it was 102%; in the experiment on A498 renal, 89%. Moreover, the growth with MOLT-4 leukemia was 92.1%.
On to `CCCOCc1cn[nH]n1`, for which the growth with HCT-15 colon is 106%; in the experiment on HT29 colon, 105%; in the experiment with SNB-75 CNS, 98.1%; with SNB-19 CNS, 115%; in the experiment with U251 CNS, 96.1%; in the experiment with PC-3 prostate, 102%. For the same compound, the growth in the experiment with SK-MEL-5 melanoma is 106%; with UACC-62 melanoma, 98.2%; in the experiment on LOX IMVI melanoma it was 98.6%; in the experiment with SK-MEL-28 melanoma, 109%; in the experiment on SK-MEL-2 melanoma, 104%; in the experiment with EKVX NSCLC it was 103%. The growth with SN12C renal is 105%; with UO-31 renal it was 91.6%; in the experiment with TK-10 renal, 102%; in the experiment with ACHN renal it was 110%; in the experiment on CAKI-1 renal, 104%; in the experiment on A498 renal, 100%. Moreover, in the experiment with MOLT-4 leukemia, the growth was 106%.
For `O=CNCCc1ccccc1`, the growth was 109% with HCT-15 colon; 98.3% with HT29 colon; 82.9% with SNB-75 CNS; 98.4% in the experiment with SNB-19 CNS; 99.4% with U251 CNS; 91.4% in the experiment on PC-3 prostate. The growth was 107% with SK-MEL-5 melanoma; 96.8% in the experiment on UACC-62 melanoma; 109% with LOX IMVI melanoma; 113% in the experiment with SK-MEL-28 melanoma; 105% in the experiment on SK-MEL-2 melanoma; 97.3% in the experiment on EKVX NSCLC. Also, the growth in the experiment on SN12C renal was 90%; in the experiment with UO-31 renal, 87.8%; with TK-10 renal it was 92.4%; with ACHN renal, 98.5%; in the experiment on CAKI-1 renal, 93.8%; in the experiment on A498 renal, 111%. For the same compound, the growth is 103% in the experiment on CCRF-CEM leukemia and 96.8% with MOLT-4 leukemia.
Turning to `O=C(O)c1ccc(OCc2ccccc2)cc1`, the growth was 109% with HCT-15 colon; 100% with HT29 colon; 87.8% in the experiment on SNB-75 CNS; 95% in the experiment on SNB-19 CNS; 93.7% in the experiment on U251 CNS; 90.4% with PC-3 prostate. The growth with SK-MEL-5 melanoma was 96.2%; in the experiment on UACC-62 melanoma, 95.6%; in the experiment with LOX IMVI melanoma, 98.3%; with SK-MEL-28 melanoma, 101%; in the experiment on SK-MEL-2 melanoma it was 101%; in the experiment with EKVX NSCLC, 110%. In addition, the growth was 98.2% in the experiment on SN12C renal; 89.6% in the experiment with UO-31 renal; 96.7% with TK-10 renal; 94.3% with ACHN renal; 92.7% in the experiment with CAKI-1 renal; 104% in the experiment on CCRF-CEM leukemia. In the experiment on MOLT-4 leukemia, the growth was 98%.
